# Source: PubChem
# V-ATPase pHluor – regulators of yeast V-ATPase proton pumping, primary screen, pHLuorin cytosolic pH fluorescence; S. cerevisiae; response, % at 10 µM; 0.37% of 350,000 active; AID 504577, 2011; in the data active = response mostly above about 7.3%, no sharp cut-off; inactive = mostly below about 5.4%; also: actives read high
# PfHsp90 set2 – growth inhibition of PfHsp90-expressing yeast, primary screen, antimalarial PfHsp90 inhibitor project, S. cerevisiae, BacTiter-Glo luminescence, single point, set 2. inhibition, % at 9.4 µM. 0.32% of 310,000 active. AID 504621, 2011. BacTiter-Glo ATP, 48 h; yeast lacking PDR1 and PDR3 efflux regulators;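 active = every replicate shows inhibition above about 80%, whatever the replicate mean, limit read from the data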;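 also: 0% = DMSO neutral controls and 100% = 20 µM radicicol positive controls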
# tim23-1 inh – growth inhibitors of tim23-1 mutant yeast, primary screen, luminescence, uHTS | inhibition, % at 20 µM | S. cerevisiae tim23-1 growth, BacTiter-Glo luminescence, 24 h | 1.3% of 330,000 active;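 active = growth inhibition of the mutant yeast at or above 50%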;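 also: temperature-sensitive mutant grown at 25 °C; plate controls were DMSO-treated mutant yeast for no effect and medium wells lacking yeast for full effect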
# SKKanGAS inh – S. pyogenes SKKanGAS growth inhibitors in kanamycin, primary screen, streptokinase expression inhibitor project, SKKanGAS strain, BacTiter-Glo luminescence. inhibition, % at 7.5 µM. 1.3% of 300,000 active. 6 h;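 active = mean replicate score, as percent of positive control median, at least 50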;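 also: strain carries kanamycin resistance gene driven by streptokinase promoter and grows in 40 µg/ml kanamycin; loss of luminescence reflects streptokinase promoter inhibition or plain growth inhibition; 0% = median of DMSO wells and 100% = positive control at its reference dose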
# TIM10 inh – growth inhibitors of isogenic TIM10 control yeast, primary screen, counter-screen for tim10-1 yeast inhibitor project, luminescence, uHTS | AID 463195, 2010 | inhibition, % at 10 µM | S. cerevisiae TIM10 strain growth, BacTiter-Glo luminescence, 24 h | 1.4% of 330,000 active;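 active = inhibition of 40% or more at the single tested concentration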;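 also: wild-type TIM10 isogenic control strain grown at permissive 25 °C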
# tim10-1 inh – growth inhibitors of tim10-1 mutant yeast, primary screen, luminescence, uHTS; AID 463190, 2010; S. cerevisiae tim10-1 ts strain growth, BacTiter-Glo, 24 h; 2.2% of 330,000 active; inhibition, % at 20 µM;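 active = inhibition of at least 40%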;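 also: mutant grown at 25 °C; 0% = DMSO wells with yeast and 100% = wells holding no yeast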
# tim10-1 confirm – growth inhibitors of tim10-1 mutant yeast, confirmation, single concentration, luminescence, S. cerevisiae; 56% of 7,400 active; shares compounds with tim10-1 inh; inhibition, % at 20 µM; S. cerevisiae tim10-1 ts strain growth, BacTiter-Glo, 24 h;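 active = inhibition of yeast growth at or above a set limit in either of two repeat tests at 20 µM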;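 also: tim10-1 mutant grown at permissive 25 °C to find synthetic lethal compounds; 0% = DMSO yeast wells and 100% = medium wells without yeast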
# * marks the source's active call; other numbers are inactive results; ? = inconclusive; nt = no result shown. Most compounds without a hit are left out; they make up all but 4.6% or so of the library.
SMILES,V-ATPase pHluor,PfHsp90 set2,tim23-1 inh,SKKanGAS inh,TIM10 inh,tim10-1 inh,tim10-1 confirm
O=C(O)CCCn1c(O)c(C=C2N=c3ccccc3=N2)sc1=S,-2,-32,6,5,-14,8,nt
CCc1cc(C(=O)N2CCN(c3ncc(C(F)(F)F)cc3Cl)CC2)sc1C,2,1,26,?,5,42*,35*
O=C(NC(=S)N1CCCCCC1)c1ccc(Cl)cc1Cl,2,-6,45,23,39,48*,30*
CCOC(=O)CC(=O)CSc1nc2c(c(-c3cccs3)c1C#N)CCC2,-4,-4,41,-11,26,42*,33*
O=C1C(NS(=O)(=O)c2ccc(Br)cc2)=C(N2CCCCC2)C(=O)c2ccccc21,-2,3,44,16,15,50*,14
Cc1ccc(S(=O)(=O)N2CCC(C(=O)NNC(=O)c3ccccc3O)CC2)cc1C,-1,-18,9,0,6,3,nt
O=C1C(Cl)=C(Nc2cccc(O)c2)C(=O)N1Cc1ccccc1,3,-7,32,18,32,42*,31*
C=CCN(CC=C)c1nc2ccccc2nc1C(C#N)C(=O)OC(C)C (stereo not drawn),-2,-20,49,6,32,45*,38*
Clc1ccc(-c2ccc(C=Nc3ccc(N4CCOCC4)cc3)o2)c(Cl)c1,4,-1,32,-4,-17,18,nt
Cc1cc(C)c2c(N)c(C(=O)C(C)(C)C)sc2n1,3,-23,-3,-5,8,24,nt
O=C(c1cc2ccccc2o1)N1CCN(S(=O)(=O)c2ccccc2)CC1,-5,22,34,nt,12,43*,27
CCCc1cc(=O)oc2cc(OCC(=O)NCc3ccccn3)ccc12,2,14,12,2,12,1,nt
Cc1c(C(=O)OC(C)C)sc(NC(=O)c2cnccn2)c1C(=O)OC(C)C,-5,1,nt,nt,nt,nt,nt
N/C(=N\OC(=O)c1cccc(Br)c1)c1ccncc1,1,10,12,-4,11,41*,35*
COC(=O)[C@]1(Cc2ccccc2)N[C@H](CN(C)C(=O)c2ccc(F)cc2)[C@@H]2C(=O)N(C)C(=O)[C@@H]21,-1,6,9,nt,7,26,nt
CCCOC1CCCN(Cc2nc(-c3ccc(C(=O)OC)cc3)no2)C1 (stereo not drawn),0,-8,14,-10,11,15,nt
N/C(=N\OC(=O)CCC1CCCC1)c1ccccc1,-3,7,46,-1,35,52*,44*
CCCCCCCN1C(Nc2ccccc2)=NC[C@@H]1C,-3,2,7,nt,-4,9,nt
C[C@@]12CCC=C[C@H]1[C@H](c1ccc3ccccc3c1)N(Cc1ccccc1)C2=O,3,26,12,69*,13,52*,53*
CS(=O)(=O)Nc1ccc(C(=O)NCCSc2ccc(Cl)cc2)cc1,0,-7,12,-4,0,12,nt
O=S(=O)(NCc1ccc(F)cc1)c1ccc2c(c1)OCCO2,-2,nt,37,-3,28,53*,37*
CCOc1ccc(C(=O)CN2CCN(S(=O)(=O)c3ccc(OC)cc3)CC2)cc1,-9,17,48,2,23,42*,42*
Fc1ccc(C2CC(c3ccccc3)n3ncnc3N2)cc1 (stereo not drawn),2,8,-2,-5,2,13,nt
Cc1nn2cc(-c3ccc(Cl)cc3)cnc2c1Cl,-1,-3,-3,-4,-1,8,nt
CN1CC(c2ccccn2)C2(SC(=S)N(Cc3ccccc3)C2=O)C12C(=O)Nc1ccccc12 (stereo not drawn),-2,nt,20,-3,15,29,nt
SMILES,V-ATPase pHluor,PfHsp90 set2,tim23-1 inh,SKKanGAS inh,TIM10 inh,tim10-1 inh,tim10-1 confirm
CS(=O)(=O)N1CCN(c2cnn(-c3ccccc3)c(=O)c2Cl)CC1,1,nt,5,-6,4,1,nt
Cn1cc(Cl)c(C(=O)Nc2nc3ccccc3s2)n1,-6,-11,40,5,31,44*,21
O=S(=O)(c1ccc2c(c1)CCCN2)N1CCCC1,-2,3,20,nt,22,18,nt
CC(NC(=O)c1ccc(F)cc1)c1ccc2c(c1)CCCC2 (stereo not drawn),-67,1,12,3,0,-3,nt
CC1(C)C=Cc2c(ccc(-c3coc4cc(O)ccc4c3=O)c2O)O1,nt,nt,14,-4,3,-4,nt
Cc1ccccc1C(=O)NC(=S)Nc1ccccc1N1CCCC1,-1,-4,47,10,37,51*,37*
COCCn1nnnc1C(CC(C)C)N1CCN(c2nc3ccccc3s2)CC1 (stereo not drawn),-2,2,37,-1,25,44*,32*
CCN(CC)CCN(C(=O)c1ccc2c(c1)CCCC2)c1nc2ccc(OC)cc2s1,-4,26,34,-1,22,52*,36*
CCCCC(=O)Nc1nc2ccc(C(=O)OC)cc2s1,-3,-25,29,6,35,46*,20
Cc1ccc(C2C3=C(CC(C)(C)CC3=O)NC3=C2C(=O)c2ccccc23)cc1 (stereo not drawn),-1,-2,25,17,15,30,nt
COc1cc(NC(=O)[C@@H](NC(=O)N2CCn3c2nc2ccccc23)C(C)C)cc(OC)c1,-1,33,4,7,-5,2,nt
Cc1nn(C(=O)c2ccc3c(c2)OCO3)c(N)c1-c1ccccc1,1,10,40,-5,18,41*,10
COc1cnc(-c2ccccc2)nc1Oc1cccc(C)c1,-6,-1,0,4,-2,-2,nt
Cc1ccc(C2=NCCn3nc4cc([N+](=O)[O-])ccc4c32)cc1,-2,-12,13,5,12,17,nt
COc1ccc(S(=O)(=O)N2CCN(C)CC2)cc1NC(=O)c1ccccc1,6,10,6,3,-4,10,nt
O=C1CCCC2=C1C(c1ccc(Br)cc1)c1c([nH]c(=S)[nH]c1=O)N2 (stereo not drawn),2,-32,2,10,11,15,nt
